Test results published in publication PMC9911399, “Two distinct binding modes provide the RNA-binding protein RbFox with extraordinary sequence specificity”.
Positions count from the first letter of the chain named. Over roughly 16,000 sequences, “ka relative to ugcaugu” has its median near 0.096; the highest 2% begin near 0.35. What follows is part of a selection rich in the highest values, with near analogues and random picks from the rest.

T1: RBFOX1 RRM RbFoxmut (Fox-RRM*) (Homo sapiens, UniProt Q9NWB1 109-208, R118D;E147R;N151S;E152T)
T1 sequence: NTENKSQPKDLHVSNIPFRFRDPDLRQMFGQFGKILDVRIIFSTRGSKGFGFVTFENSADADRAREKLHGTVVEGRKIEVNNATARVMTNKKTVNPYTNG

B1: AUGACGA (DNA:RNA)
RNA: GGGAGACCGGAAUUCAGAUUGUCCAUGACGAUUAAAUCCCGUCGUAGCCACCA
DNA 1: CAATCTGAATTCCGGTCTCCC
DNA 2: TGGTGGCTACGACGGGATT
B2: UACCUCG (DNA:RNA)
RNA: GGGAGACCGGAAUUCAGAUUGUCCUACCUCGUUAAAUCCCGUCGUAGCCACCA
DNA 1: CAATCTGAATTCCGGTCTCCC
DNA 2: TGGTGGCTACGACGGGATT
B3: UUUCACA (DNA:RNA)
RNA: B2 RNA with A26U, C27U, U29A, G31A
DNA 1: CAATCTGAATTCCGGTCTCCC
DNA 2: TGGTGGCTACGACGGGATT
B4: AGUUGGC (DNA:RNA)
RNA: B1 RNA with U26G, G27U, A28U, C29G, A31C
DNA 1: CAATCTGAATTCCGGTCTCCC
DNA 2: TGGTGGCTACGACGGGATT
B5: AAGCUUU (DNA:RNA)
RNA: B2 RNA with U25A, C27G, C30U, G31U
DNA 1: CAATCTGAATTCCGGTCTCCC
DNA 2: TGGTGGCTACGACGGGATT
B6: GACCGCU (DNA:RNA)
RNA: B2 RNA with U25G, U29G, G31U
DNA 1: CAATCTGAATTCCGGTCTCCC
DNA 2: TGGTGGCTACGACGGGATT
B7: GCCGCGG (DNA:RNA)
RNA: B1 RNA with A25G, U26C, G27C, A28G, A31G
DNA 1: CAATCTGAATTCCGGTCTCCC
DNA 2: TGGTGGCTACGACGGGATT
B8: CCUACUC (DNA:RNA)
RNA: B1 RNA with A25C, U26C, G27U, G30U, A31C
DNA 1: CAATCTGAATTCCGGTCTCCC
DNA 2: TGGTGGCTACGACGGGATT
B9: GCGAAUU (DNA:RNA)
RNA: B1 RNA with A25G, U26C, C29A, G30U, A31U
DNA 1: CAATCTGAATTCCGGTCTCCC
DNA 2: TGGTGGCTACGACGGGATT
B10: CGAUGUG (DNA:RNA)
RNA: B2 RNA with U25C, A26G, C27A, C28U, U29G, C30U
DNA 1: CAATCTGAATTCCGGTCTCCC
DNA 2: TGGTGGCTACGACGGGATT
B11: GCGAACG (DNA:RNA)
RNA: B1 RNA with A25G, U26C, C29A, G30C, A31G
DNA 1: CAATCTGAATTCCGGTCTCCC
DNA 2: TGGTGGCTACGACGGGATT
B12: GCGAUUG (DNA:RNA)
RNA: B1 RNA with A25G, U26C, C29U, G30U, A31G
DNA 1: CAATCTGAATTCCGGTCTCCC
DNA 2: TGGTGGCTACGACGGGATT
B13: GAACGUC (DNA:RNA)
RNA: B2 RNA with U25G, C27A, U29G, C30U, G31C
DNA 1: CAATCTGAATTCCGGTCTCCC
DNA 2: TGGTGGCTACGACGGGATT
B14: GCGAACC (DNA:RNA)
RNA: B1 RNA with A25G, U26C, C29A, G30C, A31C
DNA 1: CAATCTGAATTCCGGTCTCCC
DNA 2: TGGTGGCTACGACGGGATT
B15: GCGCGAA (DNA:RNA)
RNA: B1 RNA with A25G, U26C, A28C, C29G, G30A
DNA 1: CAATCTGAATTCCGGTCTCCC
DNA 2: TGGTGGCTACGACGGGATT
B16: GAUUGUG (DNA:RNA)
RNA: B2 RNA with U25G, C27U, C28U, U29G, C30U
DNA 1: CAATCTGAATTCCGGTCTCCC
DNA 2: TGGTGGCTACGACGGGATT
B17: GCGAAUG (DNA:RNA)
RNA: B1 RNA with A25G, U26C, C29A, G30U, A31G
DNA 1: CAATCTGAATTCCGGTCTCCC
DNA 2: TGGTGGCTACGACGGGATT
B18: GCGACCG (DNA:RNA)
RNA: B1 RNA with A25G, U26C, G30C, A31G
DNA 1: CAATCTGAATTCCGGTCTCCC
DNA 2: TGGTGGCTACGACGGGATT
B19: GAAUGUG (DNA:RNA)
RNA: B2 RNA with U25G, C27A, C28U, U29G, C30U
DNA 1: CAATCTGAATTCCGGTCTCCC
DNA 2: TGGTGGCTACGACGGGATT
B20: GCGAAUC (DNA:RNA)
RNA: B1 RNA with A25G, U26C, C29A, G30U, A31C
DNA 1: CAATCTGAATTCCGGTCTCCC
DNA 2: TGGTGGCTACGACGGGATT

target: T1, RBFOX1 RRM RbFoxmut (Fox-RRM*); assay: EMSA; HiTS-Eq, 1 nM pool, 10 min; buffer printed only for the single-RNA assays: 10 mM Tris pH 7.5, 150 mM NaCl, 3.4 mM EDTA, 0.001% NP-40, 30 C; settings: tags: His6 N-terminal (pET28a); label: 5' 32P
In short: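 Purified wild-type or mutant RbFox RRM at increasing concentrations was equilibrated with 1 nM of 5′-radiolabelled RNA carrying 7 randomized nucleotides for 10 min in 50 µL. Unbound RNA was separated by 8% native PAGE and sequenced. Relative association constants came from read-count changes of each RNA species compared with the control reaction, normalised to the cognate motif.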

Binder | binding signal
B1 | 0.0609 KA relative to UGCAUGU
B2 | 0.107 KA relative to UGCAUGU
B3 | 0.0896 KA relative to UGCAUGU
B4 | 0.107 KA relative to UGCAUGU
B5 | 0.0764 KA relative to UGCAUGU
B6 | 0.0966 KA relative to UGCAUGU
B7 | 0.0996 KA relative to UGCAUGU
B8 | 0.0423 KA relative to UGCAUGU
B9 | 0.113 KA relative to UGCAUGU
B10 | 0.151 KA relative to UGCAUGU
B11 | 0.354 KA relative to UGCAUGU
B12 | 0.206 KA relative to UGCAUGU
B13 | 0.102 KA relative to UGCAUGU
B14 | 0.0798 KA relative to UGCAUGU
B15 | 0.104 KA relative to UGCAUGU
B16 | 0.249 KA relative to UGCAUGU
B17 | 1.44 KA relative to UGCAUGU
B18 | 0.111 KA relative to UGCAUGU
B19 | 1.27 KA relative to UGCAUGU
B20 | 0.385 KA relative to UGCAUGU
